Assay results reported in PubChem BioAssay AID1345082 (National Center for Advancing Translational Sciences (NCATS), 2018).
Hit rate of the full screen: of about 94,000 compounds, about 4,000 (4.3%) were called active. About 29% were inconclusive and are not listed. The sample as a whole holds a higher share of actives than the screen did. Values without a mark were called inactive. Calls come from the whole dose curve; as a rule, active = well fitted inhibition curve with a large enough effect; inconclusive = small, poorly fitted or top-dose-only effect; inactive = no such curve, though single readings can be large or run the other way.

Assay: Cytotoxic Profiling in NIH 3T3 Cell Line of Diverse Libraries Using Quantitative High-Throughput Screening; note: nearly all actives have a fitted effect of over 55% in size
Conditions: NIH 3T3 viability, CellTiter-Glo ATP luminescence, 48-72 h; series mostly up to 96.7 µM; activity change, negative = cytotoxicity: at the top concentration
Excerpt: Cell-based phenotypic screening is a commonly used approach to discover biological pathways, novel drug targets, chemical probes and high-quality hit-to-lead molecules. Many hits identified from high-throughput screening campaign are ruled out through a series of follow-up potency, selectivity/specificity, and cytotoxicity assays. Prioritization of molecules with little or no cytotoxicity for a more in-depth downstream evaluation influence the future direction of projects, so cytotoxicity profiling of the screening libraries at early stage is essential for increasing the likelihood of candidate success. In this study, we analyzed results from a cell-based cytotoxicity screening campaign, comprising nearly 10,000 compounds in NCATS annotated libraries, and over 100,000 compounds in a diversity library, evaluated in four normal cell lines (HEK 293, NIH 3T3, CRL-7250 and HaCat) and a cancer cell line (KB 3-1, a HeLa subline) with overall screening outcomes, hit rates, pan-activity and selectivity. For the annotated library, we also examined the primary targets and mechanistic pathways regularly associated with cell death. To our knowledge, this is the first study to use high-throughput screening to profile large libraries for cytotoxicity assessment in both normal and cancer cell lines. In summary, the results generated here constitutes a valuable resource for the scientific community and provides insight on identifying cytotoxic compounds with particular mechanisms of action, and prioritizing compounds with suitable cytotoxicity profile for further evaluation.
NIH 3T3 cells were seeded into white 1536-well plates using a Multidrop Combi peristaltic dispenser (ThermoFisher, Waltham, MA) at a density of 400 cells/well in 5 uL of medium respectively. A pintool (Kalypsys) was used to transfer 23 nL of compound solution to the 1536-well assay plates. After 48 or 72 hr incubation at 37 degree Celsius, 5% CO2 and 95% humidity, 2.5 uL of CellTiter-Glo (Promega) was dispensed into each well using a dispenser (Aspect Automation, St. Paul, MN) with solenoid valves (Lee Valves, Westbrook CT). Plates were left at room temperature for 10 min before imaging the ATP-coupled luminescence using a ViewLux microplate imager (PerkinElmer, Waltham, MA).
% is set by controls: 0 for no effect and ±100 for the full control effect; potency is the fitted concentration of half-maximal effect.

SMILES	Potency	activity change, negative = cytotoxicity	outcome
CCNC(=O)[C@@H]1C[C@@H](NC(=O)c2csc(C)c2CC)CN1C1CCCC1	–	-28.1%	–
COc1ccc2nc(C[C@@H]3C[C@@H](C(C)C)[C@H](CNC(=O)CC(C)(C)CC(=O)O)C=C3C)[nH]c2c1	–	-22.3%	–
O=C(Nc1ccccc1)O[C@@H]1CO[C@H]2[C@@H]1OC[C@@H]2NS(=O)(=O)c1cccc2cccnc12	–	-22.1%	–
CC(=O)N1CCC2(CC1)CN(C(=O)Cc1cccc(Cl)c1)CCO2	–	–	inactive
CN(C)C[C@@H]1CN(C)C[C@H]1NC(=O)c1cnn(C)c1	–	-4.02%	–
CN(C)C[C@@H]1CN(C2CCOCC2)C[C@H]1NC(=O)c1ccco1	–	2.09%	–
CC(=O)N1CCC(N2CCC[C@H]2c2nc(-c3ccc(-c4cncnc4)nc3)no2)CC1	–	-21.4% [at 138 µM]	–
Cc1ccc(C(=O)NC2CCN(c3ccc4nnc(C)n4n3)C2)cc1 (stereo not given)	–	-24.8% [at 138 µM]	–
CCN1CC2(CCN(Cc3c(OC)ccc(F)c3F)CC2)OC1=O	–	-17.4%	–
CN1[C@@H](CCC(=O)N2CCCC2)CNC(=O)[C@@H]2[C@H]1CCN2Cc1ccc(S(C)(=O)=O)cc1	–	3.65%	–
CCNC(=O)N[C@H]1CC[C@]2(C)CC[C@@H]([C@H](C)C(=O)NCc3ccco3)[C@H](O)[C@H]2[C@@H]1C	–	–	inactive
Cc1ccccc1N1Cc2c(NCC(C)C)ncnc2N(C)CC1=O	–	-1.61%	–
COc1ccc(CNC(=O)[C@H]2O[C@H](CCN3CCN(C)CC3)CC[C@@H]2O)cc1	–	-1.12% [at 174 µM]	–
CNC(=O)[C@@H]1CN(C(=O)c2n[nH]c3ccccc23)C[C@H]1COC	–	-30.5%	–
C=CCC1(C(=O)O)CCCN(Cc2cn[nH]c2C(=O)O)C1 (stereo not given)	–	0.72%	–
Cc1cccc(Cn2c(-c3ccc(F)cc3)nc(C)c(CCO)c2=O)c1	–	-20.2%	–
O=C(NC[C@H]1COCc2nc3cc(C(F)(F)F)ccc3n21)c1cnccn1	–	-12.6% [at 138 µM]	–
c1ccc(CN2CCNc3cc(NCc4cccnc4)ncc3C2)cc1	50.1 µM (active)	–	–
Cc1ccc(-c2cccc(CN3CCCC(NC(=O)c4ccc(Cl)cc4)C3)c2)cc1Cl (stereo not given)	–	-17.6%	–
COc1cccc(CN2C(=O)OC3(CCN(C(=O)c4scnc4C)CC3)C2(C)c2cccnc2)c1 (stereo not given)	31.6 µM (active)	–	–
O=C(O)C[C@@H]1CCN(C(=O)C(=O)O)C[C@@H]1CC1=NCCc2cc(F)ccc21	–	-4.26% [at 174 µM]	–
COc1ccccc1-c1cc(C(=O)NCc2ccccn2)nn2cnnc12	–	-25.9%	–
COc1ccc(CCNC(=O)c2nnn3cc(-c4ccccc4)[nH]c(=O)c23)cc1OC	–	-24.9%	–
O=C(NC1CCCCC1)N1CCCCCC1c1nc(-c2cccnc2)no1 (stereo not given)	–	-26.4%	–

SMILES	Potency	activity change, negative = cytotoxicity	outcome
CC(C)CN1C(=O)c2cccn2CC1C(=O)NCC1CCN(Cc2cccc(F)c2)CC1 (stereo not given)	inactive	–	–
COC[C@@H]1CN(Cc2ccccn2)C[C@H]1C(=O)N(C)C	–	–	inactive
CCC1CN(Cc2cn(-c3ccccc3)nc2-c2ccc(OC)cc2F)CCO1 (stereo not given)	–	-4.55%	–
CN1C[C@@H](NC(=O)COc2ccccc2)C[C@H]1c1nc(-c2ccc3c(c2)OCO3)no1	–	–	inactive
O=C(c1ccccc1Cl)N1CCC(c2nc(-c3cccnn3)no2)CC1	–	3.48%	–
CC1(c2ccccc2)N(Cc2ccccc2F)C(=O)OC12CCN(Cc1c[nH]c3ccccc13)CC2 (stereo not given)	17.8 µM (active)	–	–
CCC(CC)C(=O)N[C@H]1C[C@@H](Cc2cc(COc3ccccc3)on2)C1(C)C	70.8 µM (active)	–	–
N[C@H]1CCN2C(=O)c3cc(-c4ccc(F)cc4F)ccc3NC(=O)[C@H]12	112 µM (active)	–	–
COCCNC(=O)N1CCc2nn(Cc3ccccc3)c(=O)n2CC1	–	-7.78%	–
O=C(CN1C(=O)C(c2ccccc2)=NC12CCCC2)Nc1ccc2c(c1)OCCO2	–	-12.9%	–
Cc1ccc2c(c1)C(C[C@H]1CN(C(=O)NC(C)C)CC[C@H]1CC(=O)O)=NCC2	–	1.35% [at 174 µM]	–
Cc1cccc(C(=O)N2C[C@@H](COc3ccccc3)[C@H](C(N)=O)C2)c1	–	-10.5%	–
Cc1ncccc1C(=O)N1CC2CC(C1)[C@H]1CCCC(=O)N1C2 (stereo not given in full)	–	-0.593%	–
CC(C)c1ccc(CNC(=O)CCn2ccn3nc4c(c3c2=O)CCCC4)cc1	–	-28.9%	–
Cc1ccc(-c2ccc3nnc(CNC(=O)c4ccncc4)n3n2)cc1C	–	-13%	–
CNC(=O)N1CCC(N2CC(OCC3CC3)C23CCCCC3)CC1 (stereo not given)	–	-2.4%	–
CC#CCN1C(=O)NC(CCc2ccccc2)(C2CCN(Cc3ccccc3-c3ccco3)CC2)C1=O (stereo not given)	–	-25.6%	–
COc1cc(NC(=O)c2cc3c(N4CCSCC4)nc(C)cn3n2)cc(OC)c1	–	-19.2%	–
COc1ccc2ccc(OCc3nc(C(=O)N4CCC(=O)NCC4C)co3)cc2c1 (stereo not given)	–	-26.5%	–
COc1cccc(-c2ccc(CN3CCCC3C(=O)NCc3ccccc3Cl)cc2)c1 (stereo not given)	39.8 µM (active)	–	–
COc1ccc(CC(=O)Nc2cc(-c3cccnc3)nn2-c2ccccc2)cc1	–	-35.3%	–
Cc1cccc(C)c1-c1nc(C(=O)NCc2ccc(F)cc2)n2ccccc12	–	-23.7%	–
CCN(CC)C(=O)[C@@H](C)C1CC[C@@]2(C)Cc3sc(N)nc3[C@@H](C)[C@@H]2[C@H]1O (stereo not given in full)	–	-15.1% [at 174 µM]	–
O=C(NC1CCN(c2cc(-c3ccc(Cl)cc3)[nH]n2)C1)c1c[nH]c2ccccc12 (stereo not given)	39.8 µM (active)	–	–

SMILES	Potency	activity change, negative = cytotoxicity	outcome
Cn1cc(CN2CCOC[C@H](Oc3ccc(S(C)(=O)=O)cc3)C2)c2ccccc21	28.2 µM (active)	–	–
COc1ccc(CC(=O)N2CCC[C@@H]2C(=O)N2CCC(N3CCOC3=O)CC2)cc1	–	-3.95%	–
O=C(Nc1cccc(Cl)c1)[C@@H]1C[C@H](c2ccc(F)cc2)N([S+](=O)([O-])C2CC2)C1	79.4 µM (active)	–	–
CC(NC(=O)c1ccc(CN2C(=O)NC3(CCOCC3)C2=O)cc1)c1ccccc1 (stereo not given)	–	-3.56%	–
COc1ccc(CC(=O)N2CCC[C@H]2c2nc(-c3ccccc3)no2)cc1	–	–	inactive
COc1ccccc1CN1C(=O)COC[C@@H]1[C@H](O)c1ccc(NC(=O)c2ccc(C#N)cc2)cc1	44.7 µM (active)	–	–
Cc1cccc(C)c1NC(=O)N(C)CC1CCOCC1	–	1.98%	–
CCCN1CC(Oc2ccc(-c3noc(C4CC4)n3)cc2)C1	–	-8.55%	–
O=C(CCc1conc1-c1ccccc1F)NCc1cccc(Cl)c1	–	-26.3%	–
O=C1NC2(CCCN([S+](=O)([O-])c3ccccc3)C2)COc2ccccc21 (stereo not given)	22.4 µM (active)	–	–
Cc1nc2c(c(-c3ccc(Cl)cc3)n1)CCN([S+](=O)([O-])c1c(C)noc1C)CC2	–	-12.1%	–
COc1ccc(C(=O)NCc2nnc3ccc(-c4ccc(C)cc4)nn23)cc1F	–	-24.2%	–
O=C1CO[C@H]2CN(C3CCC3)C[C@H]2N1Cc1ccc(OC(F)(F)F)cc1	89.1 µM (active)	–	–
COc1ccc(C2Cn3cnc(-c4nc(-c5ccc(OC)cc5OC)no4)c3CO2)cc1 (stereo not given)	20 µM (active)	–	–
Cc1ccc(S(=O)(=O)N2C[C@@H](F)C[C@H]2C(=O)N2CCCCC2)cc1Cl	–	-31.4%	–
Cc1cc(C)n(CCCN(C)C(=O)C2C3C(=O)N(CCC(C)C)C[C@@]34C=C[C@@H]2O4)n1 (stereo not given in full)	–	-23.8%	–
CC(C)NC(=O)C1CCC(=O)N1C1CCN(C(=O)c2ccc3c(c2)OCO3)CC1 (stereo not given)	–	-12.1%	–
COc1ccc(S(=O)(=O)N2CCCC(Cn3cnc4cccnc43)C2)cc1 (stereo not given)	–	-22.5%	–
COCc1cccc(-c2n[nH]c3c2CC(=O)N(c2ccccc2)C3)c1	–	-29% [at 138 µM]	–
Cc1ccc2c(c1)nc1n2[C@@H](CNC(=O)c2ccccc2)COC1	–	-7.85% [at 138 µM]	–
O=c1[nH]c(N2CCOCC2)nc2c1CCN(Cc1cccc(F)c1)CC2	–	4.36%	–
CCCc1nnc(C[C@@H]2C[C@@H](C(C)C)[C@H](CN3CCC[C@H]3CO)C=C2C)o1	50.1 µM (active)	–	–
C[S+](=O)([O-])N1Cc2ccccc2OC2(CCN(C(=O)Cc3cccc(O)c3)CC2)C1	–	–	inactive
O=C(Cc1ccc(F)cc1)N1CCOCC2(CN(Cc3ccccc3)C2)C1	35.5 µM (active)	–	–

SMILES	Potency	activity change, negative = cytotoxicity	outcome
CCCN(CC1CCOC1)C(=O)Nc1cc(F)ccc1F (stereo not given)	–	-6.36%	–
Cc1cnc(CC2CCN(S(=O)(=O)c3ccc(C#N)cc3)C2)n1Cc1ccccc1 (stereo not given)	–	-19.8%	–
O=C(NC1CCc2nn(CC3CC3)c(=O)n2CC1)c1ccc(Cn2ccnc2)o1 (stereo not given)	–	-16.1%	–
O=C1CCN(C2CCCC2)CCOCCN1	–	-17.3%	–
C=CCN(C)C(=O)C[C@@H]1c2nc(NC(=O)c3ccc(C(C)(C)C)cc3)sc2C[C@@H]2[C@](C)(CO)[C@H](O)CC[C@]21C	28.2 µM (active)	–	–
COc1ccc(Cn2c(C3CCN(C(=O)Cc4ccsc4)CC3)n[nH]c2=O)cc1	–	-9.33%	–
CNC(=O)[C@@H]1[C@H]2CN(C3CCCCCC3)CCN2C[C@H]1c1ccccc1	–	-42.5%	–
CC(=O)N1CCN(C(=O)c2ccccc2N2CCOCC2)CC(O)C1 (stereo not given)	–	1.1%	–
CC(C)(C)c1csc(NC(=O)c2ccc3c(c2)OCCN(C2CCC2)C3)n1	79.4 µM (active)	–	–
O=C(Nc1ccccc1)C1CN(S(=O)(=O)c2cccnc2)CC12CCCCC2 (stereo not given)	–	-17.4%	–
CCCOC(=O)N1CCCC(c2nccn2CCCN(C)C)C1 (stereo not given)	–	0.743%	–
COc1ccc2c(c1)nc1n2[C@@H](CNC(=O)c2ccncc2)COC1	–	-26.6% [at 174 µM]	–
CNC(=O)c1cccc(-c2cnc3[nH]cc(CC(=O)NCc4cccc(F)c4)c3c2)c1	89.1 µM (active)	–	–
Cc1ccc(-n2nc3n(c2=O)CCN(C(=O)Cc2ccccn2)C3)cc1	–	-2.45%	–
Cc1ccccc1NC(=O)CN1C(=O)NC(c2ccccc2Cl)C2=C1COC2=O (stereo not given)	–	3.33%	–
COc1ccc(Nc2ccnc(N3CCC(C(=O)N4CCN(C(C)=O)CC4)CC3)n2)cc1	–	-9.35%	–
O=C(c1ccoc1)N1CCCC(c2nc(CCOCC3CCCC3)no2)C1 (stereo not given)	–	-12.7%	–
O=C(C[C@@H]1CCNC[C@@H]1Cc1cc(-c2ccc(F)cc2)on1)NCCN1CCOCC1	–	–	inactive [at 174 µM]
O=C(C1CCN(Cc2ccccc2-c2cccnc2)CC1)N1CCN(Cc2ccccc2)CC1	–	-38.3%	–
Cc1noc2c(N3CCC(c4ccccc4)CC3)cc(-c3cccnc3)nc12	–	-24.6% [at 138 µM]	–
O=C(NC1CCOC1)c1ccc2oc(-c3ccc(C(F)(F)F)cc3)nc2c1 (stereo not given)	–	-13.7%	–
O=C1CC(c2ccccc2)N(Cc2ccncc2)CCCN(Cc2cccnc2)CCN1 (stereo not given)	–	-27.4%	–
Cc1ccc(NC(=O)N[C@@H]2C=C(C(=O)NCCC(N)=O)C[C@@H](O)[C@@H]2O)cc1	–	2.14% [at 174 µM]	–
